# Measurements from the supplement of paper PMC11219838.
# Unmarked numbers belong to inactive results.
# Test system: Meloidogyne hapla J2
# Test: proportion of mobile M. hapla J2 relative to DMSO control (fraction of DMSO control); higher = more viable, less nematicidal, active = 0.7 or less
# Conditions: 60 µM; 5 days; temperature: 20 °C
# Experimental: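 DODA library (846 commercial 1,3,4- and 1,2,4-oxadiazole compounds plus commercial nematicide controls) screened at a single dose of 60 µM (0.6% DMSO) in 96-well plates, two biological replicates. Read-outs: C. elegans N2 L1 survival/reproduction score at day 6, 20 °C (0: 0-10 worms, 1: 11-20, 2: 21-50, 3: >50, 4: overgrown/starved). C. elegans daf-2 dauer, D. dipsaci and M. hapla J2 mobility at day 5, 20 °C, and P. penetrans mobility at day 5, 20 °C, each relative to DMSO controls. M. hapla egg hatching at day 12, 25 °C, relative to the mean of 8 DMSO wells on the same plate.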
row,SMILES,proportion of mobile M. hapla J2
1,CC[C@H](C)[C@H]1O[C@]2(C=C[C@@H]1C)C[C@@H]1C[C@@H](C/C=C(\C)[C@@H](O[C@H]3C[C@H](OC)[C@@H](O[C@H]4C[C@H](OC)[C@@H](O)[C@H](C)O4)[C@H](C)O3)[C@@H](C)/C=C/C=C3\CO[C@@H]4[C@H](O)C(C)=C[C@@H](C(=O)O1)[C@]34O)O2.CO[C@H]1C[C@H](O[C@H]2[C@H](C)O[C@@H](O[C@@H]3/C(C)=C/C[C@@H]4C[C@@H](C[C@]5(C=C[C@H](C)[C@@H](C(C)C)O5)O4)OC(=O)[C@@H]4C=C(C)[C@@H](O)[C@H]5OC/C(=C\C=C\[C@@H]3C)[C@]54O)C[C@@H]2OC)O[C@@H](C)[C@@H]1O [abamectin],1.03
2,O=C(NCCc1ncc(C(F)(F)F)cc1Cl)c1ccccc1C(F)(F)F [fluopyram],0.653 (active)
3,CC(C)NC(=O)N1CC(=O)N(c2cc(Cl)cc(Cl)c2)C1=O [iprodione],1.03
4,CNC(=O)O/N=C(\SC)C(=O)N(C)C [oxamyl],0.936
